# Laboratory results taken from article PMC7819943, “Rice protein-binding microarrays: a tool to detect cis-acting elements near promoter regions in rice”.
# In all, about 35,000 sequences were measured (“fluorescence intensity (a.u.)”: median about 10,000, highest 2% from about 52,000 on). The full list was thinned out, with the highest values kept by preference.
# Target: T1, OsWOX13 (Oryza sativa, UniProt Q5QMM3 1-267)
# T1 sequence: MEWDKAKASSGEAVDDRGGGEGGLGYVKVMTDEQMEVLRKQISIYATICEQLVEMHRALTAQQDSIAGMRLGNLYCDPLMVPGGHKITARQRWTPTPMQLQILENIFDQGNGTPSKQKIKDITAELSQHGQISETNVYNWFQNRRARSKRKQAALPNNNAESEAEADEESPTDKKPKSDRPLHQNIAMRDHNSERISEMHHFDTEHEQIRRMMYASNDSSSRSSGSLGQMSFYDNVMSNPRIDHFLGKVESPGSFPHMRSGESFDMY
# Test: protein-binding microarray (RPBM); PBS, 2% BSA, 51.3 ng/ul salmon testes DNA, 50 uM zinc acetate, 200 nM TF, 25 C, 1 h; high values mean tight binding
# Conditions: protein: recombinant; tags: N-terminal polyhistidine and DsRed monomer fusion (pET32a); label: CyDye5-dUTP incorporated in the synthesized complementary strand; 3' TTTTT single-stranded linker to array surface; dsDNA, one strand shown
# Outline: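 The binding signal for each feature is its fluorescence intensity in arbitrary units. An Axon 4000B scanner was used to read a custom Agilent array that had been made double-stranded with Cy5-dUTP primer extension, blocked with 2% BSA, incubated at 25 °C for 1 h with 200 nM protein in PBS, 2% BSA, salmon testes DNA and 50 µM zinc acetate, and washed. The protein was an N-terminal polyhistidine–DsRed transcription factor fusion from E. coli BL21-CodonPlus, purified on Ni–NTA.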
row,Sequence,binding signal
1,ATTACATTGACTAATAGATGATTTAGAGCTAATAGTGGGCCGGAGTCACCTAGTGCAG,25200 fluorescence intensity (a.u.)
2,GGCAGTGACTAATTAACCTCACGGATGACAGGCGGCGAAACGGAGTCACCTAGTGCAG,10300 fluorescence intensity (a.u.)
3,TATGATTTATAAATTAATGGATTTAAAGTTTTAAGTTAATCGGAGTCACCTAGTGCAG,43900 fluorescence intensity (a.u.)
4,TAAAATTGAAAATTTGATTGAAATTGGAACGATGTGATGGCGGAGTCACCTAGTGCAG,64500 fluorescence intensity (a.u.)
5,ATCATAATGTGTATGCATGATTAGAGGGCGCAAATTTGTACGGAGTCACCTAGTGCAG,14600 fluorescence intensity (a.u.)
6,AAGAAGAATCTATCTATCTATCTATCTATCAATCTCTATACGGAGTCACCTAGTGCAG,3320 fluorescence intensity (a.u.)
7,TATGATTATCACAAGTAATATATAAATTATTAGTCAAGTTCGGAGTCACCTAGTGCAG,33600 fluorescence intensity (a.u.)
8,CGTACAATATTAATTAAAGTGTTTAAGAAACAGAGACTAGCGGAGTCACCTAGTGCAG,3740 fluorescence intensity (a.u.)
9,ATATAATTAATTAAAATATTAATTATTATTTGTAAAATGGCGGAGTCACCTAGTGCAG,65500 fluorescence intensity (a.u.)
10,AAATCAATAATTAAATATAGTTTCATAATATATTTATCTTCGGAGTCACCTAGTGCAG,22700 fluorescence intensity (a.u.)
11,TGTGAGTGATCAAATAATTGATCATAATTTTCTATCGATTCGGAGTCACCTAGTGCAG,37500 fluorescence intensity (a.u.)
12,ATTGATTATGCCATGATTGGATCTTGGCACAGTGCTCTGCCGGAGTCACCTAGTGCAG,60300 fluorescence intensity (a.u.)
13,AATTGATTGGACTCCACCAACATTAAAATAGTTGTTGATGCGGAGTCACCTAGTGCAG,56400 fluorescence intensity (a.u.)
14,TTCTCATTTTATTTAATTTAAAAGTAATTTATTACATGTTCGGAGTCACCTAGTGCAG,11600 fluorescence intensity (a.u.)
15,CAAAACTAAAATGTTATCATATAATTATATATTTAAGACCCGGAGTCACCTAGTGCAG,8760 fluorescence intensity (a.u.)
16,ATCGTGATTGATGGCATTGGTATAGATTTCGAGCATTGGCCGGAGTCACCTAGTGCAG,63900 fluorescence intensity (a.u.)
17,TCATTAATTAATTAATTACAGTGGTAGATGATGATGTAGTCGGAGTCACCTAGTGCAG,64000 fluorescence intensity (a.u.)
18,AAGATTGGGCTGTTCATTAATCAAATTATTCTATGTGTCTCGGAGTCACCTAGTGCAG,11900 fluorescence intensity (a.u.)
19,AATTTAATTAATGACAAATATAATTAGCTCTCTATCCAGGCGGAGTCACCTAGTGCAG,55500 fluorescence intensity (a.u.)
20,GCCTAAGATAATTGATAAGAGTGCTTAAAGTGTACAACCGCGGAGTCACCTAGTGCAG,37500 fluorescence intensity (a.u.)

row,Sequence,binding signal
1,TCTAGCTATTAATTTGCTCTCATTTATAACTTAGCCGCTACGGAGTCACCTAGTGCAG,6390 fluorescence intensity (a.u.)
2,GTTGATTTAATTATGGTTAACCTCTCACAGTAATCCGGGTCGGAGTCACCTAGTGCAG,64800 fluorescence intensity (a.u.)
3,ATGTGAAATTGAATGCAGTAGTATGCACATGAAACTTGGGCGGAGTCACCTAGTGCAG,11300 fluorescence intensity (a.u.)
4,ATTGATCAATCGATCAATCCCTCCTTCCCCATCCAATCCTCGGAGTCACCTAGTGCAG,4160 fluorescence intensity (a.u.)
5,ATCATAATTTGAAATTCAAATTCATACTGTTCAAACAAAGCGGAGTCACCTAGTGCAG,17600 fluorescence intensity (a.u.)
6,AGTAAAATGATTTGTAGTGTTAATAATAAAGAATAAATTACGGAGTCACCTAGTGCAG,10000 fluorescence intensity (a.u.)
7,TTTAAATTTTAATGATCGGTGATTTTGTGCAGGGAAAACGCGGAGTCACCTAGTGCAG,24200 fluorescence intensity (a.u.)
8,TAACCTTAATTAATTGATTAAATTACAAATATTCTAGCCCCGGAGTCACCTAGTGCAG,44000 fluorescence intensity (a.u.)
9,ATTTTGGTTGATTTGTAAACAGAGGGATTAATTTGTGCATCGGAGTCACCTAGTGCAG,15400 fluorescence intensity (a.u.)
10,GCTACAATAATTAATCAATTAATTAAATTAAATTAAGTGGCGGAGTCACCTAGTGCAG,55300 fluorescence intensity (a.u.)
11,TGCTAGAATGATTTACGTTATGAAACTGAGGGAGTACATCCGGAGTCACCTAGTGCAG,5380 fluorescence intensity (a.u.)
12,TGTCAGATTGGATGGATTGTGCTACTGTACATGCATAGTGCGGAGTCACCTAGTGCAG,37000 fluorescence intensity (a.u.)
13,TCAAACAAACCAATCAATCAATCAATCAGGGGATTCTTACCGGAGTCACCTAGTGCAG,42300 fluorescence intensity (a.u.)
14,CACAATTTAATATGGTTATAATTGTAATCTCACATATCCTCGGAGTCACCTAGTGCAG,7610 fluorescence intensity (a.u.)
15,TCAGATTAGTTGACTAGCAAGCTACTCCTAGTACAGGTTACGGAGTCACCTAGTGCAG,6290 fluorescence intensity (a.u.)
16,CATTGTCATCCTGAGTAGATTGCCAATTATATGGGTTTGGCGGAGTCACCTAGTGCAG,6170 fluorescence intensity (a.u.)
17,GTTACCTATTAATTAATAGGAAGATGATATAAATAGTTTACGGAGTCACCTAGTGCAG,19400 fluorescence intensity (a.u.)
18,ACTGATTGCTGTTGGTCATTCCCGGGCCAGTCCCCACTCCCGGAGTCACCTAGTGCAG,52400 fluorescence intensity (a.u.)
19,TCATTGATTGATTGGTACTACTACTGCTAGAAGAAAAGGCCGGAGTCACCTAGTGCAG,55200 fluorescence intensity (a.u.)
20,TCCGTGATTAGCCATAAGTGCTACAGTAACCCACATGTGCCGGAGTCACCTAGTGCAG,35800 fluorescence intensity (a.u.)

row,Sequence,binding signal
1,ATTAAAACTTAATTAAATATACTAATAGCTTTCTCATTTTCGGAGTCACCTAGTGCAG,7350 fluorescence intensity (a.u.)
2,CAAAATTAACTTGCGCGCCACTCTGCCTCTCAACCCTTCACGGAGTCACCTAGTGCAG,8740 fluorescence intensity (a.u.)
3,TAAACTCCAAGTTGATTATCCAACGAATCGTAGCCTCGAGCGGAGTCACCTAGTGCAG,5690 fluorescence intensity (a.u.)
4,GAAATAAATTTTGGATTGGCTATGTTAATATGATATGACCCGGAGTCACCTAGTGCAG,25900 fluorescence intensity (a.u.)
5,ATTAATCCACAATTATCAAAAGTTTACTGTAGCATCACATCGGAGTCACCTAGTGCAG,5730 fluorescence intensity (a.u.)
6,TATATATATATATATATATATATACCCACGTGAGGACGTACGGAGTCACCTAGTGCAG,31500 fluorescence intensity (a.u.)
7,CCGTGCTCAACTACCCAATCACTCCAAATTAAGCTCGCATCGGAGTCACCTAGTGCAG,3750 fluorescence intensity (a.u.)
8,GTGACATCATAATTTAGATTTAACTTATTCGTGCATATTACGGAGTCACCTAGTGCAG,9460 fluorescence intensity (a.u.)
9,TAAAATTAACGTGGACACTAATCTAGTTTAGACTTTGATTCGGAGTCACCTAGTGCAG,15500 fluorescence intensity (a.u.)
10,AATTAAATTAGAGTATTCAGTTTGTATATAGTACATTTGTCGGAGTCACCTAGTGCAG,14000 fluorescence intensity (a.u.)
11,AGCCTAATTAATCCATAATTAACATATGTTTACTGTAGCACGGAGTCACCTAGTGCAG,53000 fluorescence intensity (a.u.)
12,AAAATCAAGATTGATGTGGTTTCACCCCAACACAAGAAAACGGAGTCACCTAGTGCAG,8050 fluorescence intensity (a.u.)
13,CAAATTGAAGAGGATGCATGAATTGGATTTGCAGGAGAAGCGGAGTCACCTAGTGCAG,5250 fluorescence intensity (a.u.)
14,TGATTTGATTTTCAGTTTTGCACCATGCGATCGATCGAGACGGAGTCACCTAGTGCAG,4320 fluorescence intensity (a.u.)
15,TTAAATTTAAATTTGAGATTGATTTTGAGATATTTTCAACCGGAGTCACCTAGTGCAG,38200 fluorescence intensity (a.u.)
16,CGTCTGGGGTTTGATTGGGATTGAGGCGAATTCGGGCGGTCGGAGTCACCTAGTGCAG,34000 fluorescence intensity (a.u.)
17,TTTTGCAATGTGATTTGCTGGTTTGGATAGTGGAGAAGTTCGGAGTCACCTAGTGCAG,3300 fluorescence intensity (a.u.)
18,GATAGATGATATACCCGTTAACAATGAGACGTTTGTGGAGCGGAGTCACCTAGTGCAG,3270 fluorescence intensity (a.u.)
19,ATGGCTAATTATGGACTAATTAGACTCAAAAGATTCGTTTCGGAGTCACCTAGTGCAG,19800 fluorescence intensity (a.u.)
